This is part of a sample that, as a whole, favours compounds with a hit. Of some 83,000 tested, about 20% had one in any assay.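 Treatment: one concentration, 48 hours, 96-well format. Scoring: percent growth, with anything below 10 considered active.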 Unmarked numbers belong to inactive results. Calls of active or inactive are those of the source.

Common to all, as to experiment: NCI-60 one-dose screen, 48 h (100 = growth as untreated, 0 = no growth, -100 = all killed)
The test system of assay [1] is SK-MEL-2 melanoma. As to conditions: 10 µM unless noted.
Assay [2] has as its system EKVX NSCLC. As to conditions: 10 µM unless noted.
Assay [3] concerns SN12C renal. As to conditions: 10 µM unless noted.
Assay [4] has as its system UO-31 renal. As to conditions: 10 µM unless noted.
Assay [5] relates to TK-10 renal. The note with it: 10 µM unless noted.
The subject of assay [6] is ACHN renal. As to conditions: 10 µM unless noted.
Assay [7] has as its system CAKI-1 renal. The note with it: 10 µM.
Assay [8] deals with A498 renal. The note with it: 10 µM unless noted.
Assay [9] has as its system CCRF-CEM leukemia. The note with it: 10 µM unless noted.
Assay [10] concerns MOLT-4 leukemia. The note with it: 10 µM unless noted.
Assay [11] concerns SR leukemia. The note with it: 10 µM unless noted.
For assay [12], the system named is RPMI-8226 leukemia. The note with it: 10 µM unless noted.
In assay [13] the test system is OVCAR-8 ovarian. As to conditions: 10 µM unless noted.
Assay [14] concerns OVCAR-5 ovarian. As to conditions: 10 µM unless noted.
Assay [15] relates to OVCAR-4 ovarian. As to conditions: 10 µM unless noted.
Assay [16] has as its system SK-OV-3 ovarian. As to conditions: 10 µM unless noted.
Assay [17] deals with IGROV1 ovarian. The note with it: 10 µM unless noted.
Assay [18] deals with OVCAR-3 ovarian. The note with it: 10 µM unless noted.
Assay [19] concerns HS 578T breast. As to conditions: 10 µM unless noted.
The test system of assay [20] is NCI/ADR-RES ovarian. As to conditions: 10 µM unless noted.

For the compound `NC(=O)N1N=C(c2cc3ccccc3oc2=O)CC1c1cn(-c2ccccc2)nc1-c1ccc(Cl)cc1` (stereo not given), the growth in assay [1] is 71.8%; in assay [2], 24.3%; in [3], 47.4%; in assay [4], 17.8%; in assay [5], 93.4%; in assay [6], 32.5%. In addition, the growth in [7] was 32.9%; in [8], 54.5%; in [9], 7.27% (active); in assay [10] it was 17.3%; in assay [11], 44.2%; in [12] it was 48.4%. Moreover, the growth was 37.1% in assay [13]; 64.9% in assay [14]; 34.9% in assay [15]; 75.6% in assay [16]; 28.8% in [17]; 17.6% in assay [18]. The figures for the growth in assay [19] and in assay [20] were 65.1% and 29.3%, respectively.
In the case of `O=C(CCCCCCN1CC(=O)N2[C@@H](c3ccccc3)c3[nH]c4ccccc4c3C[C@H]2C1=O)NO`, the growth is 68.4% in assay [1]; 84.3% in assay [2]; 78.4% in assay [3]; 57.1% in assay [4]; 69.4% in assay [5]; 87.3% in [6]. In addition, the growth in assay [7] is 65.5%; in assay [8], 87.1%; in [9], 24.5%; in [10] it was 20.9%; in [11], 37.2%; in [12], 26.7%. The growth in assay [13] is 39.6%; in assay [14], 58%; in assay [15], 65.6%; in assay [16], 70.1%; in assay [17], 60.6%; in [18] it was 55.5%. The growth in assay [19] is 68.8%; in assay [20] it was 77.9%.
As to `NS(=O)(=O)c1ccc(Nc2nc(N/N=C/c3ccc(C(F)(F)F)cc3)nc(Nc3ccccc3)n2)cc1`, the growth in assay [1] is 28.7%; in assay [2], 53.7%; in assay [3], 42.9%; in assay [4], 60.3%; in assay [5] it was 64.3%; in assay [6] it was 39.6%. The growth in assay [7] is 33.7%; in [8], 39.6%; in [9], 12%; in assay [10], 9.74% (active); in assay [11] it was 7.13% (active); in [12], -5.16% (active). Also, the growth was 33% in [13]; 67.5% in assay [14]; 40.9% in [15]; 55.5% in assay [16]; 31.2% in assay [17]; 11.7% in [18]. The growth was 8.82% (active) in assay [19] and 87.4% in [20].
Take `C#Cc1ccc(NC(=O)c2ccc(/C=C/C(=O)c3nccn3C)cc2)c(F)c1`: the growth in assay [1] was 103%; in [2], 36%; in [3], 16.3%; in assay [4] it was 41.8%; in [5] it was 89.4%; in [6], 37.7%. Also, the growth in assay [7] is 37.3%; in [8], 78.7%; in assay [9], 7.54% (active); in assay [10] it was 16.2%; in assay [11], 8.09% (active); in assay [12], -5.69% (active). Besides, the growth is 21.4% in assay [13]; 40.7% in assay [14]; 42.3% in assay [15]; 65.3% in assay [16]; 23.9% in assay [17]; 12.6% in assay [18]. Moreover, the growth in [19] was 51.4%; in assay [20], 10.8%.
Turning to `O=C(NCCCNc1cc(-c2cn(-c3ccccc3)nc2-c2cccc(O)c2)ccn1)Nc1cc(C(F)(F)F)cc(C(F)(F)F)c1`, the growth is 88.1% in assay [1]; 73.3% in assay [2]; 79.4% in assay [3]; 51.4% in [4]; 93.4% in [5]; 92.6% in [6]. Moreover, the growth is 74.1% in [7]; 71.4% in [8]; 63.1% in [9]; 43.3% in [10]; 53.9% in [11]; 43.9% in assay [12]. In addition, the growth in [13] is 75.7%; in assay [14], 88.8%; in assay [15], 66.9%; in [16], 89.3%; in [17], 64%; in assay [18], 86.5%. For the same compound, the growth was 57.3% in [19] and 69.7% in assay [20].
As to `CCNC(=NCCCN(C)C)N/C(N)=N/c1nc2ccccc2s1`, the growth in assay [1] is 92.9%; in [2], 90.9%; in assay [3], 82%; in [4] it was 64.3%; in [5], 100%; in [6] it was 95.3%. The growth is 65.1% in assay [7]; 111% in [8]; 82.3% in assay [9]; 94.8% in assay [10]; 55.1% in assay [11]; 96.9% in assay [12]. For the same compound, the growth in assay [13] is 90.9%; in assay [14], 95.6%; in assay [15] it was 107%; in [16], 89.9%; in [17] it was 91.1%; in assay [18], 104%. Moreover, the results for the growth in assay [19] and in [20] were 92% and 96.8%, respectively.
With `Oc1ccc(CSc2nnc(-c3ccccc3)n2-c2ccccc2)c2cccnc12`, the growth is 30.8% in assay [1]; 18.5% in assay [2]; 19.5% in assay [3]; -19.8% (active) in assay [4]; 27.3% in assay [5]; 6.88% (active) in [6]. Further, the growth is 10.5% in assay [7]; 12.7% in assay [8]; 9.93% (active) in assay [9]; 15.6% in assay [10]; 33.6% in [11]; 10.9% in assay [12]. In addition, the growth is 16.8% in assay [13]; 43.7% in assay [14]; 15.8% in assay [15]; 9.62% (active) in [16]; 9.4% (active) in assay [17]; 6.38% (active) in assay [18]. Moreover, the growth in assay [19] was 9.17% (active); in [20], 8.58% (active).
`O=c1oc2ccc(-c3ccc(F)cc3F)cc2c(=O)n1-c1cccc(C(F)(F)F)c1`: the growth in assay [1] is -12.5% (active); in assay [2], 8.73% (active); in assay [3], 1.14% (active); in assay [4] it was -18.5% (active); in [5] it was 15.4%; in assay [6], 4.3% (active). In addition, the growth in assay [7] is -12.2% (active); in [8], -34.1% (active); in [9] it was 22.6%; in assay [10] it was 5.65% (active); in [11], 18.4%; in assay [12], -12.9% (active). For the same compound, the growth in assay [13] is 12.4%; in assay [14], 10.4%; in [15], 13.4%; in assay [16] it was 0.403% (active); in assay [17], 8.17% (active); in [18], 10.9%. For the same compound, the growth in assay [19] was -4.83% (active); in assay [20] it was 4% (active).

These data come from PubChem BioAssay (NCI).
